# The supplement of paper PMC6555819
# How the values were obtained:
# Assay in all cases: PBM binding z-score (relative to random genomic background probes); higher = stronger binding; sequences stand for … in GC…GCGATTGACAGCGTAGAATGAAGG
# [1] = test system: FXR:RXRa (NR concentration 270 nM, RXRa partner concentration 90 nM)
# Method in brief: (§1)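 For binding z-scores, the reference was random background probes on custom Agilent 4×180K protein-binding microarrays. These arrays were incubated 1 h with ligand-free nuclear receptor dimers in PBS pH 7.4, 2% milk, 0.02% Triton X-100, 1 mM DTT, 0.2 mg/mL BSA and 0.4 mg/ml salmon testes DNA. Fluorescence was scanned after antibody detection of each partner (one per run) and regression-normalized.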
# [2] = test system: LXRa:RXRa (NR concentration 270 nM, RXRa partner concentration 90 nM)
# Method in brief: as §1
# [3] = test system: LXRa homodimer (NR concentration 270 nM)
# Method in brief: as §1
# [4] = test system: LXRb:RXRa (NR concentration 270 nM, RXRa partner concentration 90 nM)
# Method in brief: as §1
# [5] = test system: LXRb homodimer (NR concentration 270 nM)
# Method in brief: as §1
# [6] = test system: PPARa:RXRa (NR concentration 270 nM, RXRa partner concentration 90 nM)
# Method in brief: as §1
# [7] = test system: PPARg:RXRa (NR concentration 180 nM, RXRa partner concentration 90 nM)
# Method in brief: as §1
# [8] = test system: PPARg:RXRa 270nM:90nM, anti-RXR (NR concentration 270 nM, RXRa partner concentration 90 nM)
# Method in brief: as §1
# [9] = test system: PPARg:RXRa 30nM:10nM, anti-RXR (NR concentration 30 nM, RXRa partner concentration 10 nM)
# Method in brief: as §1
# [10] = test system: PPARg:RXRa 90nM:30nM, anti-RXR (NR concentration 90 nM, RXRa partner concentration 30 nM)
# Method in brief: as §1
# [11] = test system: PPARg:RXRa DBDmut IVT, anti-RXR (DBD mutation: RXRa K156A/R161A, NR concentration 270 nM, RXRa partner concentration 90 nM)
# Method in brief: as §1
# [12] = test system: PPARg:RXRa IVT, anti-PPARg (NR concentration 270 nM, RXRa partner concentration 90 nM)
# Method in brief: as §1
# [13] = test system: PPARg DBDmut:RXRa IVT, anti-PPARg (DBD mutation: PPARg1 K132A/R137A, NR concentration 270 nM, RXRa partner concentration 90 nM)
# Method in brief: as §1
# [14] = test system: PPARg DBDmut IVT, anti-PPARg (DBD mutation: PPARg1 K132A/R137A, NR concentration 270 nM)
# Method in brief: as §1
# [15] = test system: PPARg homodimer (NR concentration 180 nM)
# Method in brief: as §1
# [16] = test system: PXR:RXRa (NR concentration 270 nM, RXRa partner concentration 90 nM)
# Method in brief: as §1
# [17] = test system: PXR homodimer (NR concentration 270 nM)
# Method in brief: as §1
# [18] = test system: RARa:RXR (NR concentration 270 nM, RXRa partner concentration 90 nM)
# Method in brief: as §1
# [19] = test system: RARa homodimer (NR concentration 270 nM)
# Method in brief: as §1
# [20] = test system: RARb:RXRa (NR concentration 270 nM, RXRa partner concentration 90 nM)
# Method in brief: as §1
Sequence,PBM binding z-score [1],PBM binding z-score [2],PBM binding z-score [3],PBM binding z-score [4],PBM binding z-score [5],PBM binding z-score [6],PBM binding z-score [7],PBM binding z-score [8],PBM binding z-score [9],PBM binding z-score [10],PBM binding z-score [11],PBM binding z-score [12],PBM binding z-score [13],PBM binding z-score [14],PBM binding z-score [15],PBM binding z-score [16],PBM binding z-score [17],PBM binding z-score [18],PBM binding z-score [19],PBM binding z-score [20]
AGAACGAGTGCAATGAGTTGATAGCACGGGTGGC,-0.597,-0.443,-0.783,-0.585,-1.04,-0.17,0.712,-0.327,-0.239,-0.508,-0.425,-0.173,-0.0779,-0.15,-0.623,1.9,7.51,-0.248,-1.04,0.212
TCATAGAGGTAAACAGGTGAAAGTCCGTAAGTTA,0.648,0.794,-0.178,0.62,-0.997,2.14,1.65,2.55,2.8,2.68,2.54,2.16,0.176,0.0732,0.143,0.625,-0.208,1.11,0.579,0.861
ACTCGGAGGACAAAGGACAGAGCTACGCCAGTGA,-0.12,-0.373,-0.502,-0.866,-0.449,-0.215,1.23,1.16,0.109,0.942,-0.0501,-0.429,-0.346,-1.22,-0.327,-0.688,-0.112,-0.495,-0.7,1.62
ATCTCTAGGTAACAAGTTTAGTGAAAGAGAGGAC,0.428,0.215,0.326,0.212,0.657,0.577,0.844,1.35,0.486,1.37,3.18,2.92,1.24,1.38,1.04,0.591,0.703,0.429,0.873,0.574
CGTCCAAGGTCAAGGACAGTGAAAGAGACTCGAA,6.84,4.98,0.198,3.81,0.401,5.57,5.12,5.16,1.84,3.73,3.23,3.38,1.03,-0.206,2.55,3.63,0.575,4.25,1.12,5.22
GCAGACAGGTTAAACGCAGGTAACTCAGGGTGGC,0.61,1.65,-0.225,0.687,-0.662,1.7,0.69,0.222,-0.592,-0.245,0.14,-0.197,-0.311,-1.1,-0.225,0.235,-0.788,1.11,-0.374,1.12
AGAATGAGGTGATTAAGATCAGGGAATTGCGGTC,-0.0476,-0.338,-0.29,-0.384,-0.427,0.785,0.618,0.415,-0.0538,0.0296,2.96,2.25,0.816,-0.56,-0.484,-0.0501,-0.416,0.0955,-0.457,0.268
ATCTCTAGGTAAAGATAGTTCACTGAATGCAAAT,0.402,4.91,1.11,1.37,0.641,1.26,0.98,0.827,0.387,0.797,2.05,1.64,0.743,0.839,1.04,1.81,0.848,1.12,0.837,1.26
TCGACTAGGTTACCAATGGGGCATTCAGCTTTCT,0.55,1.5,-0.443,1.49,-0.537,1.37,0.614,1.78,2.68,2.06,4.11,2.87,0.333,0.263,0.845,0.199,-0.246,0.659,-0.05,1.18
GCTATTAGTTGAAAGGGCAATCGAATGATTCTCG,0.568,0.562,0.189,0.633,-0.254,2.34,2.44,4.24,2.01,4.26,0.456,1,-0.234,0.628,1.15,0.658,0.0729,1.25,0.589,1.74
GCTATTAGTTGAAAGGGTAACCGAATGATTCTCG,-0.0135,0.398,0.254,0.557,-0.148,1.63,1.39,3.38,1.36,3.03,0.535,0.734,0.307,0.443,0.807,0.366,0.207,1.02,0.465,0.813
TCTTGTAGATCAATAGAGGTTAAGTAAGTGCGCT,1.18,3.63,0.745,1.96,-0.0782,2.03,0.0612,1.68,2.63,2.16,1.78,1.22,0.705,0.692,0.3,3.96,0.52,2,0.239,0.993
CCAGACAGGTGAAAGGTAACTAAGTCTGGTACGC,0.301,0.559,-0.431,0.84,-0.415,3.31,5.33,6.03,4.37,6.14,1.58,2.54,-0.18,-0.253,0.909,0.819,0.101,1.81,0.324,1.14
CGAACTAGGTCATCCAGGACAGTAAATACATTGA,4.22,2.79,0.899,2.36,0.21,4.68,7.87,6.33,3.68,5.68,7.97,8.2,3,3.62,2.26,2.15,1.3,2.69,0.413,3.89
TCTATTAGTTGAACGGCAACCGACGAGTCCGTTT,0.294,0.618,0.311,0.621,0.735,0.859,0.133,1.87,3.63,2.83,2.15,0.0618,0.259,0.73,0.735,0.661,0.768,0.372,0.868,0.424
GCAGACAGGTGAGACGCAGGTAACTCAGGGTGGC,-0.153,-0.129,-0.774,-0.355,-1.18,0.164,0.374,-0.0915,-0.758,-0.532,0.0725,0.0836,-0.435,-0.858,-0.513,-0.282,-0.385,0.154,-0.0204,0.422
GGAACGAGGGCCTTCGAGTTGATAGCATGGCGAT,-0.344,-0.805,-0.648,-0.91,-1.22,-0.579,0.209,-0.359,-0.539,-0.758,0.104,-0.566,-0.653,-1.28,-1.03,-0.313,-0.534,-0.659,-0.765,-0.306
TTGCCAAGGTGAAGGTCGTTGATCCCTCTGTAGA,2.38,1.79,-0.705,1.45,-1.15,2.12,0.85,2.06,0.251,1.41,1.25,2.3,-1.04,-0.656,0.119,1.21,-0.362,1.6,-0.87,2.08
TAGCCTAGGTCATTGGGCCAGTATCGTACGCATC,4.61,3.37,0.842,2.55,0.185,3.85,3.26,3.52,0.601,2.34,2.91,3.95,0.593,-0.521,1.11,1.68,-0.331,2.39,0.0894,3.85
GATACAAGGTCAAGGCCAGAGTACGCGTATTGAT,7.16,5.44,1.37,4.03,0.481,5.49,5.86,5.56,2.28,4.41,3.92,4.69,1.01,0.226,2.18,3.85,0.847,4.27,0.975,5.35
TCTTGTAGATCAGAAGGTTAAGAAAGCTGGCCAA,0.619,1.02,0.09,1.16,-0.193,1.54,0.167,2.4,3.46,3.03,1.98,0.611,0.0732,-0.22,0.201,0.61,0.0531,0.924,0.498,1.07
TCTTCTAGATCAATAGAGGTTAAGAAAGTGCGCT,0.907,3.4,0.664,1.92,0.831,1.9,0.156,2,3.32,2.76,2.16,1.48,1.87,0.999,0.764,3.02,0.423,1.8,0.413,0.98
ATCGAAAGGTCGAACGTGAGTATACCCACCCGAA,4.36,3.99,0.856,3.32,1.01,4.39,2.81,2.76,1.14,2.12,0.292,1.49,1.19,0.459,1.65,2.61,0.229,2.83,0.171,3.75
ATCGAAAGGTCGTGAGTTGAGTATACAGAAAGGC,4.98,3.53,0.0498,2.99,0.743,4.84,3.55,3.9,1.82,2.85,-0.00462,1.66,1.4,1.03,1.91,3.2,0.152,3.9,0.363,3.82
CTCGAAAGGTCGTGCTCAGGTGAGTATACCAAAC,5.37,4.02,0.432,3.45,0.379,4.99,2.62,3.65,0.746,2.23,0.806,1.92,0.159,0.522,2.26,3.47,-0.155,4.39,0.399,3.9
CGAGCTAGGTCAAGGACAGTGAATCTCCGCACGC,3.4,2.03,-0.283,1.22,-0.582,3.06,2.07,2.14,0.109,1.07,3.38,2.99,-0.96,-1.07,1.61,1.01,-0.22,2.02,0.121,3.74
ATCGAAGGGTCGAGGTGAGTATAGAGAAAGGGAA,1.41,1.24,0.0219,1.19,0.389,2.62,1.49,1.28,0.548,0.905,-0.0932,1.19,0.848,0.0579,1.27,1.26,0.308,1.74,1.01,2.51
CCAGACAGGTGAGAAGGTAACTGAGCCTCGATTA,-0.0558,-0.104,-0.12,-0.102,-0.691,0.592,0.397,0.61,-0.11,0.193,0.955,0.477,-0.278,-0.535,0.591,-0.214,0.124,0.14,0.118,0.396
